Compound activity from PubChem BioAssay.
ST2 inh = inhibitors of human ST2 (IL1RL1) binding to IL-33 | Q01638 | AlphaLISA ST2-Fc/biotin-IL-33 interaction, 1 h | inhibition, % for hits at 17 µM | 2.3% of 78,000 active; in the data active = inhibition above about 30%
Target sequence (Q01638 whole entry, looked up): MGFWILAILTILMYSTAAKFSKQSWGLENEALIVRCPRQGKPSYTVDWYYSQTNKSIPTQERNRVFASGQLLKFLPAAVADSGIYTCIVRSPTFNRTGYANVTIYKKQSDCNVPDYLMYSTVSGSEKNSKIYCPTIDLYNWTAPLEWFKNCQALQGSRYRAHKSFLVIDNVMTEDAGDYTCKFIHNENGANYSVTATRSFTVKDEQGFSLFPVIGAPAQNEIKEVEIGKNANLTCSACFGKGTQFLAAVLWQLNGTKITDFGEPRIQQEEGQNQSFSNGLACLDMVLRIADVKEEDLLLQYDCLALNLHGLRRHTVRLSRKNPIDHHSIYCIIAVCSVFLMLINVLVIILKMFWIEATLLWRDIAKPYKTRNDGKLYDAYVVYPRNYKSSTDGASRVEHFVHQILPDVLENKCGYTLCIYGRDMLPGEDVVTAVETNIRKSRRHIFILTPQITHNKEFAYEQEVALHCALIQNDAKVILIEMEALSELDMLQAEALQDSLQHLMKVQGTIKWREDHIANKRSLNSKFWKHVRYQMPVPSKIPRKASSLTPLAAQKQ
* = called active by the depositor. Only a selection was taken, and hits are over-represented in it overall.

Screening O=C(Oc1ccc(C2CCCCC2)cc1)c1ccco1 returned ST2 inh inactive.
`N#Cc1c([N+](=O)[O-])cc([N+](=O)[O-])cc1S(=O)(=O)Cc1ccccc1` gave ST2 inh inactive.
`O=C(O)CCC(=O)N1CCN(C(=O)c2ccco2)CC1` gave ST2 inh inactive.
For Cc1ccc(C(=O)/C=C/C=C/C=C/N(C)C)o1 the results were ST2 inh 39%*.
`CCCc1cc2c(=O)c(-c3ccc4c(c3)OCCO4)c(C)oc2cc1OC(C)=O` gave ST2 inh inactive.
For O=c1oc2c(CN3CCOCC3)c(O)ccc2cc1-c1ccccn1 the results were ST2 inh inactive.
For O=[N+]([O-])c1cc(C(F)(F)F)ccc1N1CCN(S(=O)(=O)c2ccccc2)CC1 the results were ST2 inh inactive.
Screening CCN(Cc1ccccc1)Cc1ccc(NC(C)=O)cc1 returned ST2 inh inactive.
Screening Cc1ccc2c(c1)N(CC(=O)NCc1ccccn1)C(=O)CO2 returned ST2 inh inactive.
`NC1=NCCN1c1ccccc1` gave ST2 inh inactive.
Screening CC(NC(=O)CN1C(=O)/C(=C\c2cccc(Cl)c2)Sc2ccccc21)c1ccccc1 (stereo unspecified) returned ST2 inh inactive.
Screening Cc1c(N=Cc2cc([N+](=O)[O-])ccc2N2CCCC2)c(=O)n(-c2ccccc2)n1C returned ST2 inh 36%*.
For CN1C[C@@H](NC(=O)CC(C)(C)CC(=O)O)C[C@H]1c1nc(-c2ccc(F)cc2)no1 the results were ST2 inh 30%*.
Cc1ccccc1NC(=O)c1ccc(C(=O)Nc2ccccc2C)cc1 was read as ST2 inh inactive.
Screening COc1cc(/C=C2/C(=O)N(c3ccc(Cl)c(Cl)c3)N=C2C)cc(OC)c1OC returned ST2 inh 55%*.
Screening CC(C)C(C(=O)Nc1ccc([N+](=O)[O-])cc1)N1C(=O)c2ccccc2C1=O (stereo unspecified) returned ST2 inh inactive.
Screening CC(=O)Nc1nc(C)c(-c2nc3ccc([N+](=O)[O-])cc3[nH]2)s1 returned ST2 inh inactive.
C=CCOC(=O)C1=C(C)N=C2SCCC(=O)N2C1c1ccc(OCC)c(OCC)c1 (stereo unspecified) was read as ST2 inh inactive.
Screening COc1cccc2c1OCCCN(C(=O)CCc1scnc1C)C2 returned ST2 inh inactive.
`CN1C(=O)S/C(=C/c2ccccc2OCc2ccc(C(=O)O)cc2)C1=O` gave ST2 inh inactive.
Screening CSCC(=O)N1CCOC(CCc2ccccc2)C1 (stereo unspecified) returned ST2 inh inactive.
Screening CCCCN(CC)C(=O)C1c2ccccc2C(=O)N2CCc3ccccc3C12 (stereo unspecified) returned ST2 inh inactive.
For CC1NC(C)(C)C(C)NC1(C)C (stereo unspecified) the results were ST2 inh inactive.
O=C(COc1ccccc1[N+](=O)[O-])Nc1cc(Cl)c(Cl)cc1Cl was read as ST2 inh inactive.
For CCCC1(C2CCN(C(=O)c3cccs3)CC2)NC(=O)N(CCc2ccccn2)C1=O (stereo unspecified) the results were ST2 inh inactive.
CCOC=NC1=C(C#N)C(c2ccc(Cl)cc2)C2=C(CC(C)(C)CC2=O)O1 (stereo unspecified) was read as ST2 inh 79%*.
`O=C(c1cccc(Br)c1)N1CCOCC1` gave ST2 inh inactive.
Screening COc1cc(C(=O)Nc2cccc(N3CCCS3(=O)=O)c2)cc(OC)c1OC returned ST2 inh inactive.
For Cc1ccc(-n2nc3ccc(NC(=O)c4ccccc4F)cc3n2)cc1 the results were ST2 inh inactive.
Screening COc1ccc(CC2SC(=Nc3ccccc3)NC2=O)cc1 (stereo unspecified) returned ST2 inh 31%*.
Screening Cc1ccc(S(=O)(=O)N2CCc3ccccc32)cc1[N+](=O)[O-] returned ST2 inh 36%*.
CCN(CCc1ccccc1)CCN(C)C was read as ST2 inh inactive.
Screening COc1ccc2nc(Cl)c(Cl)nc2c1 returned ST2 inh inactive.
Screening O=C(c1ccccc1)N1CCCCC1 returned ST2 inh inactive.
COC(=O)C1=C(NC(=O)c2ccc(OC)cc2OC)CCS1 was read as ST2 inh 32%*.
COc1cc2c(cc1OC)C(c1ccc(Cl)cc1)OC1=C2C(=O)c2ccccc21 (stereo unspecified) was read as ST2 inh 47%*.
For O=C(Nc1ccccc1C(=O)O)c1ccccc1 the results were ST2 inh 33%*.
Cc1ccc(CNC(=O)c2ccc(N3C(=O)NC4CC3(C)Oc3ccccc34)cc2)cc1 (stereo unspecified) was read as ST2 inh inactive.
`COc1ccc2nc(N3CCCC(C(=O)NCCCN4CCC(C)CC4)C3)sc2c1` (stereo unspecified) gave ST2 inh inactive.
`N#C/C(=C\c1ccc2c(c1)OCO2)c1nc2ccccc2[nH]1` gave ST2 inh inactive.
`Cc1ccc(NCC(=O)c2ccc([N+](=O)[O-])cc2)cc1` gave ST2 inh 36%*.
For Cc1ccccc1-n1nc2c(c1NC(=O)c1c(F)cccc1Cl)CS(=O)C2 (stereo unspecified) the results were ST2 inh inactive.
`CC(=O)Nc1ccc(-c2nc3ccc(NC(C)=O)cc3[nH]2)cc1` gave ST2 inh inactive.
For Nc1cccc(-n2ccnc2-c2ccccn2)n1 the results were ST2 inh inactive.
Cc1nnc(SCCn2c(N3CCCC3)nc3c2c(=O)[nH]c(=O)n3C)s1 was read as ST2 inh inactive.
For OC(C#CC(O)(c1ccccc1)c1ccccc1)c1ccco1 (stereo unspecified) the results were ST2 inh inactive.
For Cc1nc(-c2ccc(C(N)=O)cc2)cs1 the results were ST2 inh inactive.
COc1ccc(/C=C2/C(=O)N(c3ccc(Cl)c(Cl)c3)N=C2C)cc1[N+](=O)[O-] was read as ST2 inh inactive.
Screening Cc1ccc(CCNC(=O)CN2C(=O)/C(=C/c3ccccc3F)Sc3ccccc32)cc1 returned ST2 inh inactive.
Screening CCC(C(=O)Nc1cccc(C)n1)c1ccccc1 (stereo unspecified) returned ST2 inh inactive.
For Cc1nc(C2CCNCC2)cc(N(C)CCc2noc(C(C)C)n2)n1 the results were ST2 inh inactive.
For COC(=O)[C@@H](NC(=O)C1CCN(c2nc(C)c3cc(C)ccc3n2)CC1)C(C)C the results were ST2 inh inactive.
Screening CN1C[C@@H](NC(=O)NC2CCCCC2)C[C@H]1c1nc(-c2ccc3c(c2)OCO3)no1 returned ST2 inh inactive.
`Ic1ccc(-c2csc(Nc3ccc4c(c3)OCO4)n2)cc1` gave ST2 inh inactive.
`Cc1ccc(-n2ncc3c([N+](=O)[O-])cc([N+](=O)[O-])cc32)cc1` gave ST2 inh 62%*.
COc1cccc(CC2(CO)CCN(C(=O)C3(C)CCCCO3)CC2)c1 (stereo unspecified) was read as ST2 inh inactive.
For Cc1ccc(S(=O)(=O)N=C2C=C(Nc3cccc(C)c3)C(=O)c3ccccc32)cc1 the results were ST2 inh 84%*.
Screening CCc1nc(SCC(=O)NCCc2n[nH]c3c2CCCC3)n[nH]1 returned ST2 inh inactive.
Cc1ccccc1NCC(=O)c1ccc([N+](=O)[O-])cc1 was read as ST2 inh 48%*.
Screening CCOc1ccc(-n2c(=O)c3sccc3n(CC(=O)NCc3ccco3)c2=O)cc1 returned ST2 inh inactive.
For Cc1nc(SCC(=O)N2CCCCCC2)c2c(=O)n(C)c(=O)n(C)c2n1 the results were ST2 inh inactive.
`COc1ccc(-c2cc(=O)c3cc(F)ccc3o2)cc1OC` gave ST2 inh inactive.
O=C(O)c1cccc(NC(=O)C(c2ccccc2)c2ccccc2)c1 was read as ST2 inh inactive.
